Assay results reported in article PMC11995724, “Antibiotic target discovery by integrated phenotypic and activity-based profiling of electrophilic fragments” (Cell chemical biology, 2025).
In all, about 3,200 compounds went through this assay and about 110 (3.4%) showed an effect of 50% or more. Only a selection was taken, and strong results are over-represented in it overall.

system: T1, V. cholerae SAD30; set-up: species or system S. aureus MSSA476 (TSB) or V. cholerae SAD30 (LB); 384-well bacterial growth screen at 25 uM, OD600 relative to DMSO control; conditions: relative growth, OD600, LB; 25 µM; inhibitor
T1 construct: SAD30

**Q.** With `Cc1cc(C(=O)CCl)co1` [10-A13, 2-chloro-1-(5-methylfuran-3-yl)ethan-1-one] as the compound, how does the “% of control remaining” value read?
**A.** 114.397%

**Q.** Which “% of control remaining” value does the source give for `C=CC(=O)N(Cc1c(F)cc(C)cc1Cl)C1CCCOCC1` (stereo not drawn) [2-A13, N-[(2-chloro-6-fluoro-4-methylphenyl)methyl]-N-(oxepan-4-yl)prop-2-enamide] here?
**A.** 81.8585%

**Q.** For `CC(Cl)C(=O)N(CCc1ccc(F)cc1F)C(C)C` (stereo not drawn) [6-D18, 2-chloro-N-[2-(2,4-difluorophenyl)ethyl]-N-(propan-2-yl)propanamide], which “% of control remaining” value is on record?
**A.** 71.5897%

**Q.** How did the “% of control remaining” value turn out when `Cn1c(=O)oc2cc(C(=O)CCl)ccc21` [10-F07, 6-(2-chloroacetyl)-3-methyl-2,3-dihydro-1,3-benzoxazol-2-one] was run?
**A.** 44.886%

**Q.** With `Cc1c(Cl)cccc1N1C(=O)C=CC1=O` [10-B17, 1-(3-chloro-2-methylphenyl)-2,5-dihydro-1H-pyrrole-2,5-dione] as the compound, how does the “% of control remaining” value read?
**A.** 23.3781%

**Q.** For `N#CC(=Cc1cccc(-c2ccncc2)c1)C(=O)NCc1ccco1` [9-B06, 2-cyano-N-[(furan-2-yl)methyl]-3-[3-(pyridin-4-yl)phenyl]prop-2-enamide], which “% of control remaining” value is on record?
**A.** 87.4915%

**Q.** Which “% of control remaining” value does the source give for `O=C(CCl)Nc1ccccc1F` [4-M16, 2-chloro-N-(2-fluorophenyl)acetamide] here?
**A.** 98.3394%

**Q.** With `Cc1ccc2sc(N(Cc3ccccc3)C(=O)CCl)nc2c1C` [4-K06, N-benzyl-2-chloro-N-(4,5-dimethyl-1,3-benzothiazol-2-yl)acetamide] as the compound, how does the “% of control remaining” value read?
**A.** 100.927%

**Q.** With `CS(=O)(=O)N1CCc2cc(C(=O)CCl)ccc21` [10-B19, 2-chloro-1-(1-methanesulfonyl-2,3-dihydro-1H-indol-5-yl)ethan-1-one] as the compound, how does the “% of control remaining” value read?
**A.** 18.0791%

**Q.** For `CC(Cl)C(=O)NCc1csc2ccccc12` (stereo not drawn) [7-C11, N-[(1-benzothiophen-3-yl)methyl]-2-chloropropanamide], which “% of control remaining” value is on record?
**A.** 69.5192%

**Q.** Which “% of control remaining” value does the source give for `Cl.O=C(CCl)Nc1ccccn1` [5-B14, 2-chloro-N-(pyridin-2-yl)acetamide hydrochloride] here?
**A.** 98.0141%

**Q.** `O=C1C=CC(=O)N1c1cccc(O)c1` [10-O07, 1-(3-hydroxyphenyl)-2,5-dihydro-1H-pyrrole-2,5-dione] was tested. Which “% of control remaining” value did it give?
**A.** 26.4952%

**Q.** How did the “% of control remaining” value turn out when `C=CC(=O)NC1(C(N)=O)Cc2ccccc2C1` [2-D15, 2-(prop-2-enamido)-2,3-dihydro-1H-indene-2-carboxamide] was run?
**A.** 88.8063%

**Q.** For `NC(=O)COc1ccc(C(=O)CCl)cc1` [10-M07, 2-[4-(2-chloroacetyl)phenoxy]acetamide], which “% of control remaining” value is on record?
**A.** 49.25%

**Q.** For `CN(Cc1ccccc1)S(=O)(=O)c1ccc(NC(=O)CCl)cc1` [5-K08, N-{4-[benzyl(methyl)sulfamoyl]phenyl}-2-chloroacetamide], which “% of control remaining” value is on record?
**A.** 97.1735%

**Q.** For `Cc1c(Cl)cccc1NC(=O)CNC(=O)CCl` [5-N20, 2-chloro-N-{[(3-chloro-2-methylphenyl)carbamoyl]methyl}acetamide], which “% of control remaining” value is on record?
**A.** 102.049%

**Q.** For `NC(=O)Nc1ccc(C(=O)CCl)cc1` [10-J07, [4-(2-chloroacetyl)phenyl]urea], which “% of control remaining” value is on record?
**A.** 65.4588%

**Q.** For `CCc1ccccc1NC(=O)CN(C)C(=O)CCl` [6-L06, 2-chloro-N-{[(2-ethylphenyl)carbamoyl]methyl}-N-methylacetamide], which “% of control remaining” value is on record?
**A.** 89.1838%

**Q.** How did the “% of control remaining” value turn out when `C=CC(=O)N1CCCCC(S(C)(=O)=O)C1` (stereo not drawn) [2-E17, 1-(3-methanesulfonylazepan-1-yl)prop-2-en-1-one] was run?
**A.** 92.6662%

**Q.** `C=CC(=O)N1CCC(C(=O)NC2CCCc3cc(F)ccc32)CC1` (stereo not drawn) [2-K18, N-(6-fluoro-1,2,3,4-tetrahydronaphthalen-1-yl)-1-(prop-2-enoyl)piperidine-4-carboxamide] was tested. Which “% of control remaining” value did it give?
**A.** 78.153%

**Q.** For `COC(=O)c1ccc2[nH]cc(C(=O)CCl)c2c1` [10-D05, methyl 3-(2-chloroacetyl)-1H-indole-5-carboxylate], which “% of control remaining” value is on record?
**A.** 99.1233%

**Q.** With `O=C(CCl)NC(c1ccccc1)C1CCCCC1` (stereo not drawn) [6-E12, 2-chloro-N-[cyclohexyl(phenyl)methyl]acetamide] as the compound, how does the “% of control remaining” value read?
**A.** 79.0217%

**Q.** Which “% of control remaining” value does the source give for `C=CC(=O)N1CCC(NC(C)=O)(c2noc(C)n2)C1` (stereo not drawn) [2-G16, N-[3-(5-methyl-1,2,4-oxadiazol-3-yl)-1-(prop-2-enoyl)pyrrolidin-3-yl]acetamide] here?
**A.** 100.077%

**Q.** With `Cc1cc(C(=O)CCl)c(C)n1CCc1ccccc1` [10-B18, 2-chloro-1-[2,5-dimethyl-1-(2-phenylethyl)-1H-pyrrol-3-yl]ethan-1-one] as the compound, how does the “% of control remaining” value read?
**A.** 95.3828%

**Q.** For `C=CC(=O)N1CCCC(CS(=O)(=O)NC)C1` (stereo not drawn) [2-E18, N-methyl-1-[1-(prop-2-enoyl)piperidin-3-yl]methanesulfonamide], which “% of control remaining” value is on record?
**A.** 95.4453%

**Q.** For `CC(Cl)C(=O)N1CCN(C(=O)Cc2cccc(Cl)c2)C(C)C1` (stereo not drawn) [7-E20, 2-chloro-1-{4-[2-(3-chlorophenyl)acetyl]-3-methylpiperazin-1-yl}propan-1-one], which “% of control remaining” value is on record?
**A.** 74.6737%

**Q.** For `N#CC(=Cc1ccccc1OC(F)F)C(=O)Nc1ccccc1Cl` [9-M21, N-(2-chlorophenyl)-2-cyano-3-[2-(difluoromethoxy)phenyl]prop-2-enamide], which “% of control remaining” value is on record?
**A.** 89.5309%

**Q.** For `O=C(CCl)c1ccc(CC(=O)N2CCOCC2)s1` [10-H06, 2-chloro-1-{5-[2-(morpholin-4-yl)-2-oxoethyl]thiophen-2-yl}ethan-1-one], which “% of control remaining” value is on record?
**A.** 101.305%

**Q.** `COc1ccccc1CNC(=O)C(C)Cl` (stereo not drawn) [5-M21, 2-chloro-N-[(2-methoxyphenyl)methyl]propanamide] was tested. Which “% of control remaining” value did it give?
**A.** 101.376%

**Q.** How did the “% of control remaining” value turn out when `COc1ccc([N+](=O)[O-])cc1NC(=O)CCl` [4-P17, 2-chloro-N-(2-methoxy-5-nitrophenyl)acetamide] was run?
**A.** 111.969%
